Assay results: PubChem BioAssay AID651699 (Sanford-Burnham Center for Chemical Genomics, 2012)
Screen size: about 360,000 compounds; about 2,100 (0.58%) were called active. This is one part of a sample in which actives are shown more often than they occur. Rule as the data show it: active = inhibition above about 36%; inactive = the rest.

Target: NEDD8-conjugating enzyme Ubc12 (Homo sapiens) + NEDD8-activating enzyme E1 regulatory subunit (Homo sapiens) (UniProt P61081+Q13564)
Assay: NEDD8 transfer onto cullin, blockade – biochemical, TR-FRET, uHTS, NAE and Ubc12, primary screen (AID 651699)
Conditions: TR-FRET cullin neddylation, at 25 µM, active compounds read high

NEDD8-conjugating enzyme Ubc12 (Homo sapiens) + NEDD8-activating enzyme E1 regulatory subunit (Homo sapiens), sequence (P61081 whole entry, looked up): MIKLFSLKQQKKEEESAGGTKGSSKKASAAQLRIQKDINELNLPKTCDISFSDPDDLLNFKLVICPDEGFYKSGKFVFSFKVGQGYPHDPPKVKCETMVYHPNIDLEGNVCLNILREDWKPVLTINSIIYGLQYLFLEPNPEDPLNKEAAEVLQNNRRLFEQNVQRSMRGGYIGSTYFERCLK
NEDD8-conjugating enzyme Ubc12 (Homo sapiens) + NEDD8-activating enzyme E1 regulatory subunit (Homo sapiens), sequence (Q13564 whole entry, looked up): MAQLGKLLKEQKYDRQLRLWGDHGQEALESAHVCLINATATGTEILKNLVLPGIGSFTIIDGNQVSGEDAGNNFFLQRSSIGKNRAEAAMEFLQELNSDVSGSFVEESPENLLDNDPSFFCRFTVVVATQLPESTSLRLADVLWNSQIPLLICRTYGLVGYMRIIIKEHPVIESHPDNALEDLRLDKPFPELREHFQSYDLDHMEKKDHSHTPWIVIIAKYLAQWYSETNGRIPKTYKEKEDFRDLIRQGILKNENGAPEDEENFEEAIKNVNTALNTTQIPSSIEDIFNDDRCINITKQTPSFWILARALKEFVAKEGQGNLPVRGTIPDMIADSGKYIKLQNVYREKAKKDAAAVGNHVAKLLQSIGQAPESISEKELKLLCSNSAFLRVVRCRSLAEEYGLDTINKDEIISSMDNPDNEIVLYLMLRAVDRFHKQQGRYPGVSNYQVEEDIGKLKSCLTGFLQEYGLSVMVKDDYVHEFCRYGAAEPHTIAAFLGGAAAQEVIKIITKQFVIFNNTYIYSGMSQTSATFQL

| Structure (SMILES) | inhibition |
| --- | --- |
| CCCCCN(C(=O)NC(=O)Nc1ccccc1C)S(C)(=O)=O | -3.04% (inactive) |
| CCOc1ccc2nc(NCCNC(=O)C(C)(C)C)c(C)cc2c1 | 42.5% (active) |
| O=C(NCc1cccc(Cl)c1)C1CCN(c2nnc(N3CCCC3=O)s2)CC1 | 9.68% (inactive) |
| COc1ccc2c(c1)C(C)=CC(C)(C)N2C(=O)CNCc1ccc2c(c1)OCO2 | -2.09% (inactive) |
| O=S(=O)(Nc1ccccn1)c1cccc(S(=O)(=O)c2ccc(Cl)cc2)c1 | -0.91% (inactive) |
| Cc1ccc(C(CNC(=O)Nc2cccc(C)c2)N2CCN(C)CC2)cc1 (stereo not drawn) | -3.56% (inactive) |
| CCOc1ccc2[nH]c(=O)c(C(c3nnnn3CCOC)N3CCOCC3)cc2c1 (stereo not drawn) | 46% (active) |
| O=C(NNC1=NCCC1)c1cccc(S(=O)(=O)N2CCCCC2)c1 | 3.17% (inactive) |
| COc1cc2c(cc1NC(=O)COC(=O)/C=C/c1ccccc1)oc1ccccc12 | 29.1% (inactive) |
| Cc1ccc(-n2nc3c(c2NC(=O)c2ccc4c(c2)OCO4)CSC3)c(C)c1 | 18.4% (inactive) |
| Cc1c(C2=CCN(S(=O)(=O)c3ccc(Cl)cc3)CC2)c2ccccc2n1C | -207% (inactive) |
| Clc1cccc(Cc2c(-c3cccc(Cl)c3)nc3ccc(Cl)cn23)c1 | -36.7% (inactive) |
| O=C(c1cc2ccccc2s1)N1CCN(c2ccccn2)CC1 | -7.27% (inactive) |
| CC(C)NC(=S)Nc1cccc2cnccc12 | 0.89% (inactive) |
| Cc1cc(C(=O)OCC(=O)Nc2nnc(C(C)C)s2)c2ccccc2n1 | -11.2% (inactive) |
| Cc1sc2c(c1C)c(=O)n(-c1ccccc1)c1nncn21 | -4.64% (inactive) |
| CC1(C)C2CC=C(/C=N/NC(=O)C3CC3)C1C2 (stereo not drawn) | -0.11% (inactive) |
| CCOc1ccc2[nH]c(=O)c(CN(Cc3nnnn3CCc3ccccc3)CC3CCCO3)cc2c1 (stereo not drawn) | 44% (active) |
| CN(CC(=O)Nc1cccc2c1CCCC2)S(=O)(=O)c1ccc(Cl)cc1 | 7.5% (inactive) |
| COc1ccc(/C=C(\C#N)c2c[nH]c3ccccc23)cc1 | 44.5% (active) |
| COc1ccc([N+](=O)[O-])cc1NC(=O)COC(=O)/C=C/c1ccco1 | -34% (inactive) |
| Cc1ccc2occ(/C=N/NC(=O)c3ccccc3C)c(=O)c2c1 | 42.8% (active) |
| CC(C(=O)NC1CCCC1)N1CCN(S(=O)(=O)c2ccccc2Cl)CC1 (stereo not drawn) | -0.01% (inactive) |
| CC(=O)NNC(=O)c1csc(Cc2c(Cl)sc3ccc(Cl)cc23)n1 | 45.8% (active) |

| Structure (SMILES) | inhibition |
| --- | --- |
| COCCNC(=O)Nc1ccc2nc(-c3ccco3)c(-c3ccco3)nc2c1 | 49.3% (active) |
| COc1ccc(/C=C(/NC(=O)c2ccccc2)C(=O)Nc2cccc(C(=O)O)c2)cc1 | -5.87% (inactive) |
| Cc1cc(C)c(C)c(S(=O)(=O)N2CCN(C(=O)c3ccc4c(=O)n5c(nc4c3)CCC5)CC2)c1C | 20.1% (inactive) |
| O=C(Nc1ccc(-c2cscn2)cc1)C1CCCN(Cc2ccc(CO)o2)C1 (stereo not drawn) | 5.08% (inactive) |
| CC1(C)CC(=O)C2=C(C1)Nc1cc(C(=O)c3ccccc3)ccc1NC2c1ccccn1 (stereo not drawn) | 24.5% (inactive) |
| Cc1ccc(NC(=O)CN(C)C(=O)COC(=O)C(C)(C)Oc2ccc(Cl)cc2)cc1 | 9.98% (inactive) |
| COc1ccc(-n2nc(C(=O)NCC(=O)N3CCN(c4ccccc4OC)CC3)c3ccccc3c2=O)c(OC)c1 | 6.66% (inactive) |
| CN(C)c1nc(N)nc(CSc2nnnn2-c2cccc3ccccc23)n1 | -6.09% (inactive) |
| CCOC(=O)C1=C(O)/C(=C/c2cc(C)n(-c3ccccc3)c2C)N=C1C | 16.8% (inactive) |
| O=C(NNC(=O)C1C2CCC(C2)C1C(=O)O)c1ccc(Cl)cc1 (stereo not drawn) | 2.72% (inactive) |
| CCCn1c(C2CCCN2c2nc(-c3ccc(OC)cc3)cs2)nc2ccccc21 (stereo not drawn) | -26.8% (inactive) |
| COCC(=O)N(C)[C@H]1C[C@H]2c3cc(Oc4ccccc4C)ccc3CCN2C(=O)[C@H]1[C@H](C)O | 2.1% (inactive) |
| CCOC(=O)c1cc(C(C)C)sc1NC(=O)COC(=O)c1nccnc1N | 45.2% (active) |
| Cc1cc2cc(CN(Cc3cccs3)Cc3nnnn3CC3CCCO3)c(=O)[nH]c2cc1C (stereo not drawn) | 4.8% (inactive) |
| Cc1cc(C)c2cc(CN(Cc3cccs3)Cc3nnnn3CC3CCCO3)c(=O)[nH]c2c1 (stereo not drawn) | -8.71% (inactive) |
| CCCN(c1ccc(C(C)C)cc1)S(=O)(=O)c1c(C)[nH]c(=O)[nH]c1=O | -4.15% (inactive) |
| CC(=O)Nc1cc(-c2ccc(N3CCN(C)CC3)cc2)cn2c(-c3ccc(F)cc3)cnc12 | 42.2% (active) |
| O=C(NCC1CCCO1)c1cc2c([nH]c3ccccc32)c(-c2ccc(F)cc2)n1 (stereo not drawn) | 21% (inactive) |
| Cc1cccc(CC(=O)Nc2c3c(nn2-c2cccc(Cl)c2)CS(=O)C3)c1 (stereo not drawn) | 4.67% (inactive) |
| COCCNC(=O)c1ccc2nc(Cc3ccc(OC)c(OC)c3)oc2c1 | -5.61% (inactive) |
| CN(Cc1ccccc1)C(=O)CCC1CCN(C(=O)c2ccco2)CC1 | 6.05% (inactive) |
| CC(Sc1nc2c([nH]c3ccccc32)c(=O)n1C)c1ccccc1 (stereo not drawn) | -4.19% (inactive) |
| COc1cc(C2NC(=O)NC(c3ccccc3)=C2C(C)=O)c(Br)cc1OCC(N)=O (stereo not drawn) | 9.92% (inactive) |
| O=C(NCc1cccc(Cl)c1)C1CCC(=O)N(C2CC2)C1 (stereo not drawn) | -4.68% (inactive) |

| Structure (SMILES) | inhibition |
| --- | --- |
| Oc1ccc(/C=N/N(Cc2ccccc2)c2ccccc2)cc1 | 13.8% (inactive) |
| CN(Cc1nc2ccccc2c(=O)[nH]1)Cc1cc(=O)oc2ccc3ccccc3c12 | 10.8% (inactive) |
| CC(=O)OCC(C)n1c(=O)c2ccccc2n1C(C)=O (stereo not drawn) | 16.7% (inactive) |
| CS(=O)(=O)Nc1cccc(C2=NN(C(=O)c3cccc(F)c3)C(c3cccs3)C2)c1 (stereo not drawn) | -5.27% (inactive) |
| NC(=O)C1CCN(C(=O)/C(=C/c2ccco2)NC(=O)c2ccccc2)CC1 | 2.01% (inactive) |
| CN(C(=O)COC(=O)c1cc(-c2ccco2)nc2ccccc12)C1CCS(=O)(=O)C1 (stereo not drawn) | -19.8% (inactive) |
| CC(=O)N(c1ccc2oc(=O)sc2c1)S(=O)(=O)c1ccc(C)cc1 | 0.47% (inactive) |
| CCOc1cc(/C=N/Nc2cc(C)nc3ccc(C)cc23)ccc1O | 39.9% (active) |
| COc1cccc(C(=O)N/N=C(\C)c2cccc(NC(=O)c3ccc(F)cc3)c2)c1OC | -8.13% (inactive) |
| CCSC1=NCCN1C(=O)c1ccc(S(=O)(=O)N(CC)CC)cc1 | -10.5% (inactive) |
| COC(=O)c1ccc2nc(-c3ccc(Cl)cc3)c(Cc3cccc(F)c3)n2c1 | 25.5% (inactive) |
| Cc1ccc(CN(Cc2cccnc2)C(=S)Nc2cccc(Cl)c2C)cc1 | 1.43% (inactive) |
| CCN1CCCC1CNc1ncnc2c1[nH]c1ccc(F)cc12 (stereo not drawn) | 37% (active) |
| Cc1ccc(C)c(NC(=O)COC(=O)CSc2ccccc2)c1 | 4.31% (inactive) |
| NC(=O)Cn1c(=O)oc2ccccc21 | 4.87% (inactive) |
| COc1cc2cc(C(=O)N/N=C/c3cccc(OC)c3OC)[nH]c2cc1OC | 40.2% (active) |
| CCN(/N=C/c1ccccc1)c1cc(=O)n(C)c(=O)[nH]1 | 14.3% (inactive) |
| CC(Sc1ncnc2c1cnn2-c1ccccc1)C(=O)Nc1ccc(N2CCOCC2)cc1 (stereo not drawn) | 3.26% (inactive) |
| COc1cc(S(=O)(=O)N2CCOCC2)ccc1NC(=O)COc1ccc(N(C)S(=O)(=O)c2ccc(C)cc2)cc1 | -8.3% (inactive) |
| Cc1ccc2[nH]c3c(=O)n(CC(=O)NCCc4ccc(Cl)cc4)ncc3c2c1 | -2.38% (inactive) |
| Cc1cc(=O)[nH]c(Nc2cccc(Br)c2)n1 | -6.28% (inactive) |
| CC(C)c1ccc(/C=C/C(=O)NCCCN2CCOCC2)cc1 | 6.59% (inactive) |
| CC(=O)c1ccc(Nc2nc(C(N)c3ccccc3)cs2)cc1 (stereo not drawn) | 41.1% (active) |
| O=C(O)C(F)(F)C(NCc1ccccc1)c1ccccc1 (stereo not drawn) | -2.55% (inactive) |

| Structure (SMILES) | inhibition |
| --- | --- |
| Cc1noc(C)c1CCC(=O)O | -7.17% (inactive) |
| O=C(C1CC1)N1N=C(c2ccc(Br)cc2)CC1(O)C(F)(F)F (stereo not drawn) | -17% (inactive) |
| COc1ccc(CNC(=O)CN(c2ccc(OC)c(Cl)c2)S(=O)(=O)c2ccc(C)cc2)cc1 | 8.36% (inactive) |
| Cc1ccc(C)c(NC(=O)NNC(=O)c2ccc3ccccc3c2O)c1 | 41.2% (active) |
| Cc1ccc(C2CC(c3cccc(NS(C)(=O)=O)c3)=NN2S(C)(=O)=O)cc1 (stereo not drawn) | 7.24% (inactive) |
| O=C(/C=C/c1cn(-c2ccccc2)nc1-c1ccc2c(c1)OCCO2)NCCCN1CCOCC1 | 46.4% (active) |
| O=C(c1ccc(Cl)s1)N(Cc1nnc(-c2ccccc2Cl)o1)C1CC1 | 12.9% (inactive) |
| C=CCn1c(COc2ccccc2C)nnc1SCC(=O)O | -1.87% (inactive) |
| O=C(CCN1C(=O)c2ccccc2C1=O)C1=NN[C@@H]2C(=O)N(c3ccc(F)cc3)C(=O)[C@H]12 | -15% (inactive) |
| CCCCCn1c(=O)c(C(=O)OCC)c(Cl)c2ccccc21 | 4.01% (inactive) |
| O=c1c2c(nc3cc(-c4cccc(Cl)c4)[nH]n13)CCCC2 | 40.3% (active) |
| CN(C)c1ccnc2sc(C(=O)c3ccccc3)c(N)c12 | 42.8% (active) |
| COCc1ccc(C(=O)N2CCc3c([nH]c4ccccc34)C2c2ccccn2)s1 (stereo not drawn) | -1.93% (inactive) |
| CC(NC(=O)CN1CCN(Cc2ccc(Cl)cc2)C1=O)c1ccc2c(c1)OCCO2 (stereo not drawn) | -6.96% (inactive) |
| CCCCN(C=O)c1c(CC)nc2c(OCc3ccccc3C(=O)OC)cccn12 | 8.99% (inactive) |
| CCN(CC)c1ccc(/C=N/Nc2nc(C)cc(=O)[nH]2)cc1 | 42% (active) |
| O=C(NCc1nnnn1-c1ccc(Cl)cc1)c1ccc2c(c1)OCO2 | -5.24% (inactive) |
| c1ccc(-c2[nH]ncc2-c2nc3ccccc3[nH]2)cc1 | 44.3% (active) |
| COc1cccc(NC(=O)c2nn(-c3ccc(OC)cc3OC)c(=O)c3ccccc23)c1 | -9.58% (inactive) |
| COc1ccccc1N(C)S(=O)(=O)c1ccc(Cl)c(C(=O)Nc2ccncc2)c1 | 13.9% (inactive) |
| CC(C)=CCc1ccc(O)c(=O)cc1C(C)C | 1.77% (inactive) |
